Screening results: PubChem, several laboratories
An excerpt weighted towards active compounds, which were near 3.1% of everything screened.
MEKK2mut PB1 HTS: MEK5 binding signal on mutant MEKK2 PB1, primary screen, biochemical, multiplex bead flow cytometry, Alexa488-MEK5. Alexa488-MEK5 binding to MEKK2 mutant. percent response, % at 10 µM. 0.35% of 290,000 active. AID 1530, 2009; in the data active means percent response above about 24%, passing the limit was not always enough
MEKK3 PB1 HTS: modulators of MEKK3-MEK5 PB1 binding, primary screen, biochemical, wildtype MEKK3, multiplex bead flow cytometry, Alexa488-MEK5; bead-based flow cytometry, Alexa488-MEK5 binding to MEKK3; actives lie on both sides; 0 = blocked by unlabeled MEK5, 100 = vehicle; binding response (% of control), % at 10 µM; 1.4% of 290,000 active; AID 1529, 2009;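 active means binding response more than 3 SD above or below the average of its plate-row segment, actives on both sides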;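 further: Alexa488 bead fluorescence after subtracting the streptavidin-only scavenger bead signal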
MEKK2 WT-MEK5: modulators of MEK5 binding to wildtype MEKK2, primary screen, biochemical, multiplex bead flow cytometry, Alexa488-MEK5. Mitogen-activated protein kinase kinase kinase 2 (Homo sapiens), Q9Y2U5. Alexa488-MEK5 binding to MEKK2 WT; actives lie on both sides. binding response (% of control), % at 10 µM. 1.1% of 290,000 active. AID 1531, 2009; in the data active means binding response below about 67% or above about 130%
ATG4B inh: ATG4B protease inhibitors, primary screen, biochemical, fluorescence, uHTS; Cysteine protease ATG4B (Homo sapiens), Q9Y4P1; inhibition, % at 8.33 µM; 0.51% of 340,000 active; ATG4B cleavage of LC3-PLA2, NBD-HPC fluorescence, 1 h; AID 504462, 2011; in the data active means inhibition above about 40%
PREPL inh: PREPL enzyme inhibitors, primary screen, biochemical, fluorescence polarization. recombinant PREPL, fluorescence polarization activity-based probe. Prolyl endopeptidase-like (Homo sapiens), Q4J6C6. 0.68% of 320,000 active. inhibition, % at 5.96 µM; in the data active means inhibition above about 43%
UBC13 polyUb: UBC13 polyubiquitin chain formation inhibitors, primary screen, biochemical, TR-FRET, uHTS; Ubiquitin-conjugating enzyme E2 N (Homo sapiens), P61088; inhibition, % at 20 µM; 0.47% of 330,000 active; AID 485273, 2010; in the data active means inhibition above about 45%, passing the limit was not always enough
Target sequence (P61088 whole entry, looked up): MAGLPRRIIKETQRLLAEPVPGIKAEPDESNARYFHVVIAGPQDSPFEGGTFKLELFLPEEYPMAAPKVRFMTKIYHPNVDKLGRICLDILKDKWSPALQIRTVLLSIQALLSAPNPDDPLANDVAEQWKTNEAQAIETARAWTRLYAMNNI
MEKK2wt confirm: modulators of MEK5 binding to wildtype MEKK2, confirmation, biochemical, single concentration, multiplex bead flow cytometry. Alexa488-MEK5 binding to MEKK2 WT; actives lie on both sides. shares compounds with MEKK3 PB1 HTS. binding response (% of control), % at 10 µM. 2.4% of 5,900 active; in the data active means binding response below about 16% or above about 210%; inactive means in between
MEKK2mut-MEK5: mutant MEKK2 PB1-MEK5 binding signal retest – biochemical, single concentration, multiplex bead flow cytometry, confirmation; shares compounds with MEKK3 PB1 HTS; Alexa488-MEK5 binding to MEKK2 mutant; percent response, % at 10 µM; 2% of 5,900 active; AID 1893, 2009; in the data active means percent response mostly above about 71%, no sharp cut-off; inactive means mostly below about 38%;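 further: higher means compound restores mutant binding toward wildtype level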
MEKK3-MEK5 inh: MEKK3 wild-type PB1 binding to MEK5, inhibitors, confirmation, biochemical, bead multiplex flow cytometry, single concentration, wildtype | 1.8% of 5,900 active | shares compounds with MEKK3 PB1 HTS | Alexa488-MEK5 binding to MEKK3; stronger effect = lower value | binding response (% of control), % at 10 µM;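 active means binding response below 72% of control, or above a set upper limit, though filed actives all read lower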
Hits are given with their value; [ ] = dose if it differs, or a comment.

CCOP(=O)(OCC)C(NC(=O)C(F)(F)F)c1ccccc1 (stereo unspecified) was read as MEKK2mut PB1 HTS inactive, MEKK3 PB1 HTS 137, MEKK2 WT-MEK5 inactive, ATG4B inh inactive, PREPL inh inactive, UBC13 polyUb inactive, MEKK2wt confirm inactive, MEKK2mut-MEK5 inactive and MEKK3-MEK5 inh inactive.
Screening c1ccc2c(-c3cn4ccccc4n3)c[nH]c2c1 returned MEKK2mut PB1 HTS inactive, MEKK3 PB1 HTS inactive, MEKK2 WT-MEK5 63[inhibitor], PREPL inh inactive, UBC13 polyUb inactive, MEKK2wt confirm inactive, MEKK2mut-MEK5 inactive and MEKK3-MEK5 inh inactive.
O=C(CSc1nc2ccccc2c(=O)n1Cc1ccccc1)NCc1ccco1 was read as MEKK2mut PB1 HTS inactive, MEKK3 PB1 HTS inactive, MEKK2 WT-MEK5 inactive, ATG4B inh inactive, PREPL inh inactive and UBC13 polyUb inactive.
`NC(=O)c1sc2nc(-c3ccccc3)c3c(c2c1N)CCCC3` gave MEKK2mut PB1 HTS inactive, MEKK3 PB1 HTS inactive, MEKK2 WT-MEK5 inactive, ATG4B inh inactive, PREPL inh inactive and UBC13 polyUb inactive.
Screening CC(=O)c1c(N2CCN(C)CC2)[nH]c(-c2ccccc2)nc1=S returned MEKK2mut PB1 HTS 47, MEKK3 PB1 HTS inactive, MEKK2 WT-MEK5 23, ATG4B inh inactive, PREPL inh inactive, UBC13 polyUb inactive, MEKK2wt confirm inactive, MEKK2mut-MEK5 inactive and MEKK3-MEK5 inh inactive.
`CCOC(=O)c1cnc2cc(C)nn2c1C` gave MEKK2mut PB1 HTS inactive, MEKK3 PB1 HTS 74.0[inhibitor], MEKK2 WT-MEK5 inactive, ATG4B inh inactive, PREPL inh inactive, UBC13 polyUb inactive, MEKK2wt confirm inactive, MEKK2mut-MEK5 inactive and MEKK3-MEK5 inh inactive.
Screening c1ccc2c(c1)CCN2CCN1CCc2ccccc21 returned MEKK2mut PB1 HTS inactive, MEKK3 PB1 HTS inactive, MEKK2 WT-MEK5 inactive, ATG4B inh inactive, PREPL inh inactive and UBC13 polyUb inactive.
Screening COC(=O)c1c(NC(=O)COC(=O)CCc2ccc(S(=O)(=O)N3CCOCC3)cc2)sc2c1CCC2 returned MEKK2mut PB1 HTS inactive, MEKK3 PB1 HTS 136, MEKK2 WT-MEK5 inactive, ATG4B inh inactive, PREPL inh inactive, UBC13 polyUb inactive, MEKK2wt confirm inactive, MEKK2mut-MEK5 inactive and MEKK3-MEK5 inh inactive.
`COc1ccc(N=Nc2c(N)nn(C)c2N)cc1` gave ATG4B inh inactive.
`CC(=O)NC(Cc1ccc(C)cc1)C(=O)NC1CCN(C(=O)NCc2ccccc2)CC1` (stereo unspecified) gave MEKK2mut PB1 HTS inactive, MEKK3 PB1 HTS inactive, MEKK2 WT-MEK5 inactive, ATG4B inh inactive and UBC13 polyUb inactive.
Cc1ccc2nc(-c3ccncc3)c(Nc3ccccc3)n2c1 was read as MEKK2mut PB1 HTS inactive, MEKK3 PB1 HTS inactive, MEKK2 WT-MEK5 inactive, ATG4B inh inactive, PREPL inh inactive and UBC13 polyUb inactive.
For C[C@H]1CN([C@@H](C)CO)C(=O)c2cc(NC(=O)C3CCCCC3)ccc2O[C@H]1CN(C)S(=O)(=O)c1ccccc1 the results were ATG4B inh inactive, PREPL inh inactive and UBC13 polyUb inactive.
